Measurements reported in ChEMBL document CHEMBL1201862, “PubChem BioAssay data set” (2004).
“And” between values parts separate entries of the source, which are not always exact repeats. Equal values may be shown once. Out of some 400,000 compounds screened, about 2,100 (0.53%) were called active. Inconclusive results (about 14%) are left out. No rule for the calls is given here. Many of the other results were omitted from the sample, so actives are more common in it than they were.

Target: Ataxin-2 (Homo sapiens) (UniProt Q99700)
Sequence (Q99700 whole entry): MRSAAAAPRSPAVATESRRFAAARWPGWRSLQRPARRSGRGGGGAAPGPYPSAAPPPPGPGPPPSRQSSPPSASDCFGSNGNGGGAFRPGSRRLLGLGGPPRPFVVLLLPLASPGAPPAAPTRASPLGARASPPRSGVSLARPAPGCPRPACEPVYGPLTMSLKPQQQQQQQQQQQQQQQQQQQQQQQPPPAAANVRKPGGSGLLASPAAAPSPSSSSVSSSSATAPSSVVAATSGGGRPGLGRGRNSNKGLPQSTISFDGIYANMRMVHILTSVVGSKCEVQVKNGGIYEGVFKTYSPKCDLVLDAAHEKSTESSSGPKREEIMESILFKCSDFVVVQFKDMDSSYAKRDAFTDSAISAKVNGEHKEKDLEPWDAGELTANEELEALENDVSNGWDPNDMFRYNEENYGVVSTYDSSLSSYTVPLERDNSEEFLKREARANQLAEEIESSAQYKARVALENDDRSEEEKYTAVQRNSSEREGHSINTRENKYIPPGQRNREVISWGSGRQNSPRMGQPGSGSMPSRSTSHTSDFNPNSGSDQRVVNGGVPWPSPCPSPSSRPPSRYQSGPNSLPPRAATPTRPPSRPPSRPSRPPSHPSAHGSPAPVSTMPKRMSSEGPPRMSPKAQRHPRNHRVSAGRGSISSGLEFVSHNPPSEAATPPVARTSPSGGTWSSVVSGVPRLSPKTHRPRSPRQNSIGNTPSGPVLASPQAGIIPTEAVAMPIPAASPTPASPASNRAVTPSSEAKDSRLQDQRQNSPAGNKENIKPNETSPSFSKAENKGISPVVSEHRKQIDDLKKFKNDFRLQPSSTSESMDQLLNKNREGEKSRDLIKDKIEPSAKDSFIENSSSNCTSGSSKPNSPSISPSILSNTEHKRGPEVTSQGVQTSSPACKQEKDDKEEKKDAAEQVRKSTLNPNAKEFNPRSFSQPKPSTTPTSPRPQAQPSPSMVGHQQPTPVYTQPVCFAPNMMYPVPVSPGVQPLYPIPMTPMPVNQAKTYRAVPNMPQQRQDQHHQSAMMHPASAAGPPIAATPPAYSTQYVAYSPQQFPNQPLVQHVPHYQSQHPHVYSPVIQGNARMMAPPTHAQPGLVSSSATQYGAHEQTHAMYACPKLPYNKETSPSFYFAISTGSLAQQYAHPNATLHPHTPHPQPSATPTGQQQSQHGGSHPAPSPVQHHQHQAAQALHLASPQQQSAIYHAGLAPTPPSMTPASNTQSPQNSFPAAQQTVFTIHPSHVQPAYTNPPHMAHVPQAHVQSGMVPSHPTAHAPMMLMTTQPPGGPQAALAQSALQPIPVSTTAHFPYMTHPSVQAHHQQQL
Experiment: qHTS for Inhibitors of ATXN expression.
Format: functional

Row | Compound | Potency
1 | Cc1ccc2nc3c(cc(C#N)c(=O)n3-c3nccs3)c(=O)n2c1 | inactive
2 | COc1ccncc1-c1ccc(C2=CC(=O)CC(C)(C)C2=O)cc1 | 35.5 µM (active)
3 | Cc1cccc(CC(=O)NC2CCN(C)CC2)c1 | inactive
4 | COc1cccc(-c2ccc3c(N)c(C(=O)Nc4ccccc4C)sc3n2)c1 | inactive
5 | O=C1N=C(N2CCN(c3ccccc3)CC2)S/C1=C/c1ccco1 | inactive
6 | COc1cccc(/C=C/c2nc(C#N)c(NC3CCCCC3)o2)c1 | inactive
7 | O=C(Nc1cccc(-c2cn3ccccc3n2)c1)c1cc2ccccc2oc1=O | 22.4 µM (active)
8 | COc1ccc(C[C@@H]2OC3(C=CC(=O)C=C3)O[C@H]2Cc2ccc(OC)cc2)cc1 | 3.98 µM (active)
9 | Cc1ccc(S(=O)(=O)N2CCCCC2)cc1C(=O)Nc1ccc(S(=O)(=O)Nc2ncccn2)cc1 | inactive
10 | CC1CN(c2ccc([N+](=O)[O-])c(NCCOc3ccc(Cl)cc3)c2)CC(C)N1 (stereo unspecified) | inactive
11 | N#C/C(=C\c1ccc(N2CCOCC2)o1)C(=O)NCCc1ccccc1 | inactive
12 | O=C1CCCC(O)=C1C1C2=C(CCCC2=O)OC2=C1C(=O)CCC2 | inactive
13 | CCOC(=O)c1cc2c(=O)n3ccccc3nc2n(CC2CCCO2)/c1=N\C(C)=O (stereo unspecified) | inactive
14 | CCOc1ccc(C2C(C(=O)Nc3ccccc3)=C(C)N=c3s/c(=C/c4cccc(OCC(=O)O)c4)c(=O)n32)cc1 (stereo unspecified) | inactive
15 | O=C(O)CCCC(=O)N1CCN(c2nc(-c3ccccc3)c3ccccc3n2)CC1 | inactive
16 | Cc1ccc2sc(N(CCCN(C)C)C(=O)c3ccc(S(=O)(=O)N(C)C4CCCCC4)cc3)nc2c1C | 25.1 µM (active)
17 | COc1ccc(N2C(=O)CC(NNc3ncc(Cl)cc3Cl)C2=O)cc1 (stereo unspecified) | inactive
18 | CCCCc1c(-c2ccc(OC)c(OC)c2)ncn1CCc1ccccc1OC | 22.4 µM (active)
19 | C=CCN(C(=O)CSc1nc2ccsc2c(=O)n1Cc1ccccn1)c1ccccc1 | inactive
20 | Cc1cc(Nc2cccc(Cl)c2)nc2ccc(NC(=O)COc3ccc(Cl)cc3)cc12 | inactive
21 | C/C(=N\Nc1ccc([N+](=O)[O-])cc1)c1ccco1 | inactive

Row | Compound | Potency
22 | O=C(Cc1csc(Nc2nc(S)nc3ccccc23)n1)NCCCN1CCN(c2cccc(Cl)c2)CC1 | inactive
23 | O=C(CCNC(=O)Cn1cnc2ccccc2c1=O)NCC1CCCO1 (stereo unspecified) | inactive
24 | CC(C)(C)C(=O)NC(=S)NNC(=O)c1sc2ccccc2c1Cl | 31.6 µM (active)
25 | CCCCCc1c(-c2ccc(Cl)cc2)ncn1CCc1ccccc1OC | 39.8 µM (active)
26 | O=C(NC1CCCCCC1)c1cc2c(=O)n3ccccc3nc2s1 | inactive
27 | CC1CCCCN1S(=O)(=O)c1ccc(C(=O)N(CCCN(C)C)c2nc3ccc(Br)cc3s2)cc1 (stereo unspecified) | 39.8 µM (active)
28 | Cc1nc2ccccc2c(=O)n1/N=C/c1ccc(O)c(O)c1O | inactive
29 | Cc1cc(C(=O)CN2C(=O)c3cccc(N)c3C2=O)c(C)n1Cc1cccs1 | inactive
30 | Clc1cccc(CNc2ccn3nc(-c4ccc(OCCN5CCOCC5)cc4)cc3n2)c1 | 28.2 µM (active)
31 | COc1ccc(-c2c(C)c3ccc(O)c(CN4CCOCC4)c3oc2=O)cc1OC | inactive
32 | O=C(Nc1c(C(=O)c2ccc(F)cc2)oc2ccccc12)c1cc(-c2ccccc2)on1 | inactive
33 | COc1ccc(-c2ccc3[nH]c4c(c3c2)CCN2C[C@@H]([C@H](C)O)[C@@H](N(C)C(=O)Nc3cc(Cl)cc(Cl)c3)C[C@@H]42)cc1 | 35.5 µM (active)
34 | N=c1oc2c3c4c(cc2cc1C(=O)Nc1ccccc1)CCCN4CCC3 | inactive
35 | Cc1nc2sc(C(=O)c3ccccc3)c(N)c2c(C)c1C | inactive
36 | Cc1nc(SCc2ccccc2)c2ccsc2n1 | inactive
37 | O=C(CNC(=O)OCc1ccccc1)Oc1cc2oc(=O)cc(-c3ccccc3)c2cc1Cl | inactive
38 | O=C(Nc1ccn(CCCN2CCN(Cc3cccc4ccccc34)CC2)c(=O)n1)OCc1ccccc1 | 14.1 µM (active)
39 | COC(=O)C1=C(C)N(Cc2ccccc2)C(NCc2ccccc2)=N[C@H]1c1cccc(C(F)(F)F)c1 | 35.5 µM (active)
40 | CC(C)CC(=O)NC(=S)Nc1nc(-c2ccc(Cl)cc2)cs1 | inactive
41 | CCOc1cc(/C=N/NC(=O)c2ccc3c(c2)OCCO3)cc(Br)c1O | inactive
42 | CC(=O)[C@]1(O)Cc2c(O)c3c(c(O)c2[C@@H](O[C@H]2C[C@H](N)[C@H](O)[C@H](C)O2)C1)C(=O)c1ccccc1C3=O | 35.5 µM (active) and 20 µM (active)

Row | Compound | Potency
43 | Cn1ncc2c(ON=C(N)c3ccc(C(C)(C)C)cc3)ncnc21 | 39.8 µM (active)
44 | CC(Oc1ccc(Cl)cc1)C(=O)Nc1sccc1C(N)=O (stereo unspecified) | inactive
45 | O=C(COC(=O)c1c2c(nc3ccccc13)/C(=C/c1ccco1)CC2)NC1CCCC1 | inactive
46 | COc1cccc(/C=N/n2nnnc2N)c1 | inactive
47 | O=C1/C(=C/c2cccc(Cl)c2)CSc2sccc21 | inactive
48 | COc1cccc2sc3ccc(NCc4ccc5c(c4)OCO5)cc3c(=O)c12 | inactive
49 | O=C1OCCN1C(=O)[C@H]1[C@H](c2ccccc2)C(c2ccc(F)cc2)=NN1c1ccccc1 | inactive
50 | CCOc1cc(C2NN=C(c3ccc(C)cc3)S2)ccc1O (stereo unspecified) | inactive
51 | Fc1cccc(Cl)c1CNc1ccc(N2CCCC2)cc1 | inactive
52 | CCCC(C)NC(=O)c1cc(S(=O)(=O)N2CCCCCC2)ccc1OC (stereo unspecified) | inactive
53 | CCc1cccc(NC(=O)C2CCN(c3ncnc4sc(C)c(C)c34)CC2)c1 | 33.6 µM (active)
54 | COc1ccc(C2C=C(c3ccccc3)Nc3nc(NC(=O)c4ccc(C)cc4)nn32)cc1 (stereo unspecified) | inactive
55 | CC(C)C[C@@H](COCc1ccc(Cl)cc1)N1CCN(C(=O)c2ccc(C(F)(F)F)cc2)CCC1=O | 31.6 µM (active)
56 | CCCCCn1/c(=N/C(C)=O)c(C#N)cc2c(=O)n3ccccc3nc21 | inactive
57 | Cc1ccc(-c2nnn3c2nc(NCCc2ccc(S(N)(=O)=O)cc2)c2ccccc23)cc1 | inactive
58 | S=C(NCCCN1CCOCC1)N1CCN(c2nc(-c3ccc(Cl)cc3)cs2)CC1 | 31.6 µM (active)
59 | CCCCCCn1c(=O)n2n(c1=O)[C@@H]1CN(S(=O)(=O)c3ccc(C)cc3)C[C@]1(O)[C@@H](OC(=O)NCC1CCCCC1)C2 | 31.6 µM (active)
60 | O=C(O)CSc1nnc(-c2cccc(S(=O)(=O)N3CCOCC3)c2)n1-c1ccc(F)cc1 | inactive
61 | CN1CCN(C2=C(Cl)C(=O)c3ccccc3C2=O)CC1 | 16.8 µM (active)
